Sfp PPTase inh: Sfp phosphopantetheinyl transferase inhibition. Q9F4F7. Biochemical Sfp PPTase activity, qHTS. Potency, µM, inactives show largest response in the series, negative = inhibition, most hits filed as inhibitors. hit rate 3.5% among 310,000. AID 1490;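 further: the enzyme is Sfp with the accession as filed and its product quenches rhodamine fluorescence; 0% = enzyme reaction without inhibitor and -100% = no enzyme wells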
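Compounds were incubated with enzyme (final 15 nM) for 15 min at room temperature before substrate addition started the reaction. Fluorescence at 525 nm excitation, 598 nm emission was recorded immediately and after 30 minutes.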
PLK1 PBD block: inhibitors of human PLK1 polo-box domain binding | P53350 | Plk1 PBD binding of FITC phosphopeptide, fluorescence polarization | Potency, µM, for the others: max response, negative = inhibition, actives largely listed as inhibitors | hit rate 2.8% among 360,000; further: series mostly up to about 57 µM; nearly all actives have a fitted effect of over 65% in size
VDR inhibitor: inhibitors of human vitamin D receptor | hit rate 0.93% among 400,000 | VDR-SRC2-3 peptide fluorescence polarization, 2 h | AID 504847 | Potency, µM, for inactives: max response, negative = inhibition, actives largely listed as inhibitors | P11473
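Measured by FP: displacement of SRC2-3 coactivator peptide from VDR by library compounds, following a two-hour ambient incubation.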
12-LOX inh: ALOX12 (human) lipoxygenase inhibition; purified 12hLO, xylenol orange hydroperoxide absorbance; Potency, µM (doses to about 108 µM), for the others: top-dose activity change, negative = inhibition, actives largely listed as inhibitors; hit rate 1.1% among 580,000
Target sequence (P18054 whole entry, looked up): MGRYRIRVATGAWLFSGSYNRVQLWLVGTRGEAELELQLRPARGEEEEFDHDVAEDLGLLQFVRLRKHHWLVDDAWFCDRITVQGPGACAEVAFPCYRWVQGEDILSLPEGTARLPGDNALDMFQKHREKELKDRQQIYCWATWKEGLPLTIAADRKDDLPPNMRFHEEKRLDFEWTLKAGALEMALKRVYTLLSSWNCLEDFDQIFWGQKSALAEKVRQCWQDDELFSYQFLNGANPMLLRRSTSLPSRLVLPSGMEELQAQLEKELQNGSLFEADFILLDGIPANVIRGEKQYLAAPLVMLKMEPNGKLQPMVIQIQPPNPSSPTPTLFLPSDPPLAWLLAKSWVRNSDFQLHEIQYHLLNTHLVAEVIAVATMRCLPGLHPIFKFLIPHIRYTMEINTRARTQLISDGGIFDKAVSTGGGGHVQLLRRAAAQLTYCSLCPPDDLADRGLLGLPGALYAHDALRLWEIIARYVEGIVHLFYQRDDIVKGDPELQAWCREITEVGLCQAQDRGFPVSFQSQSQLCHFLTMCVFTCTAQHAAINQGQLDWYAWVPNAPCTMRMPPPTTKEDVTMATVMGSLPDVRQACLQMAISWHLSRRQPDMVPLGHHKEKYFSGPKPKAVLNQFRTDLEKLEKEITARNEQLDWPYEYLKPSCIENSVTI
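Purified human 12hLO (150 nM final) in 25 mM Hepes, 0.01% Triton X-100, pH 7.0 was preincubated 15 min at room temperature with compound. Then 40 uM arachidonic acid was added, 30 min. Hydroperoxide was read by Fe-XO absorbance ratio 573/405 nm.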
* = called active by the depositor; ! = not confirmed by another sample; [ ] = dose if it differs, or a comment. Sampled rows, rich in hits. Any-hit rate of the full collection: about 4.2%. The call rests on the fitted dose curve; in most records, active means well fitted curve in the direction sought with a large enough effect; inconclusive means small, poorly fitted or top-dose-only effect, or another doubt; inactive means no such curve, though single readings can be large; an effect the other way counts as inactive or inconclusive. Unless noted, on the % scale 0 is the no-effect control and ±100 the full control effect; potency means the concentration at half of the fitted maximal effect.

For Cn1cc(C(=O)Cc2ccccc2)c2ccccc21 the results were Sfp PPTase inh 9.6%, PLK1 PBD block 26.7µM*, VDR inhibitor inconclusive and 12-LOX inh 14.1%.
COCCOC(=O)c1c(N)n(Cc2ccc(OC)cc2)c2nc3ccccc3nc12 was read as Sfp PPTase inh -1.5%, PLK1 PBD block -23.3%, VDR inhibitor -11.6% and 12-LOX inh inconclusive.
CCOC(=O)C1=Nc2ccccc2/C1=C\c1c(O)n(C)c(=O)n(C)c1=O was read as Sfp PPTase inh -20.5%, PLK1 PBD block 13.4µM*, VDR inhibitor inconclusive and 12-LOX inh inconclusive.
O=C1NCN(c2ccccc2)C12CCN(C(c1nnnn1C1CCCC1)C1CC1)CC2 (configuration not stated) was read as PLK1 PBD block -4.7% and 12-LOX inh 6.9%.
For Cc1cc(=O)n(-c2ccccc2)n1-c1ccccc1 the results were Sfp PPTase inh 6.1%, PLK1 PBD block -0.9%, VDR inhibitor 13.7% and 12-LOX inh -20.8%.
O=C(Nc1cccnc1)c1c(O)c2c(n(Cc3ccccc3)c1=O)CCCC2 was read as Sfp PPTase inh 5.2%, PLK1 PBD block -4.9%, VDR inhibitor -4.0% and 12-LOX inh 12.7%.
For CCOc1ccc(CNCCc2c[nH]c3ccccc23)cc1OCC the results were 12-LOX inh -27.1%.
`COc1ccc2[nH]c(C)c(CCNCc3cn(C)c4ccccc34)c2c1` gave PLK1 PBD block 4.3%, VDR inhibitor 4.0% and 12-LOX inh 5.62µM*.
`CCOC(=O)[C@]12Cc3cc(Cl)ccc3[C@H]1N(C1CCCCC1)C(=O)c1cc(OC)ccc12` gave PLK1 PBD block 2.12µM* and 12-LOX inh 44.7µM*.
`Oc1cccc2cccnc12` gave Sfp PPTase inh inconclusive, VDR inhibitor -3.9% and 12-LOX inh 9.28µM*!.
`Oc1c(Cl)cccc1Cc1cc(Cl)cc(Cl)c1O` gave PLK1 PBD block 26.7µM*, VDR inhibitor -15.1% and 12-LOX inh inconclusive.
Screening c1ccc2c(CCNCC3CCCCC3)c[nH]c2c1 returned 12-LOX inh -11.0%.
CCC(CC)C(=O)NC[C@H]1C[C@@H]2CCN1C[C@@H]2c1cc(-c2ccccc2Br)nc(C)n1 was read as 12-LOX inh 21.1%.
For CCCCNC(=O)c1c(N)n(CCCOC)c2nc3ccccc3nc12 the results were Sfp PPTase inh -21.3%, PLK1 PBD block -2.8%, VDR inhibitor 50.1µM* and 12-LOX inh inconclusive.
Fc1cccc(CCNCc2ccccn2)c1 was read as Sfp PPTase inh 56.2µM*, PLK1 PBD block -5.5%, VDR inhibitor -1.7% and 12-LOX inh 0.0%.
`Cc1ccc(-c2cn3c(=S)[nH]nc3s2)cc1` gave Sfp PPTase inh 35.5µM*, PLK1 PBD block -26.2%, VDR inhibitor -14.0% and 12-LOX inh inconclusive.
O=C(O)C1CN(CP(=O)(O)O)CCN1 (configuration not stated) was read as Sfp PPTase inh -0.3%, VDR inhibitor 9.5% and 12-LOX inh inconclusive.
Screening CCOC(=O)[C@]12Cc3ccccc3[C@H]1N(Cc1ccccc1)C(=O)c1cc(F)c(F)cc12 returned PLK1 PBD block inconclusive and 12-LOX inh -23.6%.
`CN1C(=O)C(=Cc2coc3ccccc3c2=O)C(=O)N(C)C1=O` gave Sfp PPTase inh -19.8%, PLK1 PBD block 18.9µM*, VDR inhibitor inconclusive and 12-LOX inh inconclusive.
For CN1C(=O)C(=Cc2cn(CC#N)c3ccccc23)C(=O)N(C)C1=O the results were Sfp PPTase inh -8.0%, PLK1 PBD block 1.19µM*, VDR inhibitor -16.5% and 12-LOX inh -18.5%.
For Clc1ccc(C(c2ccc(Cl)cc2)n2cc[n+](CC(OCc3ccc(Cl)cc3Cl)c3ccc(Cl)cc3Cl)c2)cc1 (configuration not stated) the results were Sfp PPTase inh inconclusive, PLK1 PBD block -21.4%, VDR inhibitor 24.3% and 12-LOX inh 38.5µM*!.
`CN1CCC(NCC2(CO)C[C@@H](O)[C@@H](O)C2)CC1` (some centres not stated) gave 12-LOX inh 7.6%[176 µM].
For COc1ccc(C(=O)N2C[C@@H]3C[C@H](C2)c2c(NC(=O)c4ccco4)ccc(=O)n2C3)cc1 the results were 12-LOX inh 16.5%[176 µM].
For Cc1nc(-c2ccc(F)cc2)cc([C@H]2CN3CC[C@H]2C[C@@H]3CNC(=O)Nc2cccc(C#N)c2)n1 the results were 12-LOX inh -4.7%.
Screening O=C(c1ccco1)N1CCC[C@@]2(CCN(Cc3ccncc3)C2)C1 returned Sfp PPTase inh inconclusive, VDR inhibitor -16.8% and 12-LOX inh inconclusive.
For CC(C)CCNC(=O)c1c(N)n(Cc2ccc3c(c2)OCO3)c2nc3ccccc3nc12 the results were Sfp PPTase inh -10.7%, PLK1 PBD block 0.7%, VDR inhibitor 89.1µM* and 12-LOX inh 0.0%.
For CCCC1COC(Cn2cncn2)(c2ccc(Cl)cc2Cl)O1 (configuration not stated) the results were Sfp PPTase inh inconclusive, PLK1 PBD block -12.9%, VDR inhibitor 50.1µM*! and 12-LOX inh -0.8%.
`CN(C)c1ccc(C(=O)c2ccc(N(C)C)cc2)cc1` gave Sfp PPTase inh 1.8%, PLK1 PBD block -5.6%, VDR inhibitor -12.5% and 12-LOX inh 22.6%.
Screening O=C(NCc1ccco1)c1ccc(Cn2c(=O)c3ccccc3n(Cc3cccc(F)c3)c2=O)cc1 returned Sfp PPTase inh -28.4%, PLK1 PBD block 15µM*, VDR inhibitor inconclusive and 12-LOX inh 0.0%.
Screening CC(C)CNC(=O)c1c(N)n(Cc2ccco2)c2nc3ccccc3nc12 returned Sfp PPTase inh 31.6µM*, PLK1 PBD block -26.1%, VDR inhibitor -28.2% and 12-LOX inh inconclusive.
`COc1cccc(CC(=O)N2CCN(CC(=O)NC(N)=O)CC2)c1` gave 12-LOX inh 1.0%.
Cn1nc(C2CCCCC2)cc1[C@H]1CN2CC[C@H]1C[C@@H]2CNC(=O)c1cccs1 was read as 12-LOX inh 53.9%[176 µM].
C=CCN1CCc2cccc3c2C1Cc1ccc(O)c(O)c1-3 (configuration not stated) was read as Sfp PPTase inh 44.7µM*, VDR inhibitor inconclusive and 12-LOX inh inconclusive.
For O=C1CC2CCN(Cc3ccncc3)CC2CCN1 (configuration not stated) the results were 12-LOX inh 9.0%[12.5 µM].

High-throughput results: PubChem BioAssay, National Center for Advancing Translational Sciences (NCATS)
